# According to PubChem BioAssay (EPA / NIEHS):
# Several values for one entry are separate records, joined by “and”; a condition that tells them apart may be missing. Equal entries are not always repeated. Results filed as inconclusive are left out. Some structures have more than one record in an assay (separate samples or runs), and their calls can disagree. Activity calls are given as the source filed them. Rule for the calls, unless noted: active = hit-call score of the fitted dose curve at least 0.9, where 1 is the maximum; inconclusive = response in the unintended direction; inactive = score below 0.9.
# Tests used:
# [1] = molecular target: bovine Estrogen Receptor (ER), ESR1 (gene 407238) (UniProt P49884); test: NVS_NR_bER: NovaScreen (NVS) Nuclear Receptor Binding Assay for bovine Estrogen Receptor (ER) (AID 2283345);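 note: actives lower the bound radioligand count which means they displace the ER ligand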
# Procedure, shortened: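 Cell-free radioligand binding with receptor from bovine uterine membranes, read by scintillation counting 18 h after dosing. Loss of specific binding was scored against DMSO; primary screen at 25 uM in duplicate, actives then run as concentration series.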
# [2] = molecular target: Estrogen receptor (Homo sapiens) (UniProt P03372); test: NVS_NR_hER: NovaScreen (NVS) Nuclear Receptor Binding Assay for human Estrogen Receptor (ER) (AID 2283348)
# Procedure, shortened: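 Cell-free MCF7-derived ER preparation, specific radioligand displaced by test compound, read by scintillation counting 18 h post-dosing. Duplicate single-point 25 uM screen, then concentration-response confirmation; DMSO baseline.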
# [3] = molecular target: mouse Estrogen Receptor alpha (Era), Esr1 (gene 13982) (UniProt P19785); test: NVS_NR_mERa: NovaScreen (NVS) Nuclear Receptor Binding Assay for mouse Estrogen Receptor alpha (Era) (AID 2283378);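 note: hit means loss of bound radioligand signal relative to DMSO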
# Procedure, shortened: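 Extracted mouse Era incubated with tritiated or iodinated radioligand plus test chemical, 18 h. Bound fraction separated on filters, counted by scintillation. DMSO = negative control/baseline; duplicate single-point at 25 uM, then concentration-response follow-up.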
# [4] = molecular target: Cellular tumor antigen p53 (Homo sapiens) (UniProt P04637); test: TOX21_p53_BLA_p2_ratio: Tox21 HCT-116 p53 Agonism Beta-lactamase Assay, Ratio, Phase 2 (AID 2283592)
# Procedure, shortened: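 Plated HCT116 p53-bla cells (4000/well) received compound after 5 h, then 16 h at 37C/5% CO2. CCF4-AM added, 2 h RT. Ratio of 460 to 530 nm emission taken as the p53 reporter signal.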
# [5] = TOX21_p53_BLA_p3_viability: Viability Assessment in the Tox21 HCT-116 p53 Agonism Beta-lactamase Assay, Phase 3 (AID 2283593);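 note: cells exposed to compound for 16 h before reading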
# Procedure, shortened: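 Cellular ATP was quantified by CellTiter-Glo luminescence, read after 30 min at room temperature. Beforehand, HCT116 cells (4000/well) received compound 5 h post-seeding, 217-fold diluted from DMSO, then incubated 16 h at 37C.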
# [6] = molecular target: Cellular tumor antigen p53 (Homo sapiens) (UniProt P04637); test: TOX21_p53_BLA_p4_ratio: Tox21 HCT-116 p53 Agonism Beta-lactamase Assay, Ratio, Phase 4 (AID 2283601)
# Procedure, shortened: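 Signal is the blue/green (460nm/530nm) ratio of cleaved versus uncleaved CCF4-AM substrate, read after 2 h substrate loading. Cells were HCT116 carrying the p53-responsive beta-lactamase reporter, dosed 16 h at 37C, 5% CO2; CellTiter-Glo measured in parallel.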
# [7] = CCTE_Harrill_HTTr_Viability_MCF7: CCTE's 6-hour Cell Viability Assessment for the High-Throughput Transcriptomics (HTTr) Platform, in MCF-7 cells cultured in DMEM + 10% fetal bovine serum, Harrill Lab (AID 2284010; active = hit-call score of the fitted dose curve at least 0.9, where 1 is the maximum; inactive = score below 0.9)
# Procedure, shortened: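 Eight-point concentration series, six-hour exposure. Propidium iodide exclusion imaged to assess membrane integrity as a cytotoxicity readout; bidirectional fitting was done with DMSO as negative control and activity baseline.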
# [8] = CCTE_Harrill_HTTr_Apoptosis_MCF7: CCTE's 6-hour Apoptosis Assessment for the High-Throughput Transcriptomics (HTTr) Platform, in MCF-7 cells cultured in DMEM + 10% fetal bovine serum, Harrill Lab (AID 2284011; active = hit-call score of the fitted dose curve at least 0.9, where 1 is the maximum; inactive = score below 0.9)
# Procedure, shortened: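 MCF-7 (DMEM + 10% FBS), 384-well; 8-pt dilution series, 6 h chemical exposure; caspase-3/7 activation via CellEvent Caspase 3/7 Green, HCI; bidirectional fit vs DMSO.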
# [9] = CCTE_Harrill_HTTr_CellCount_MCF7: CCTE's Cell Proliferation Assessment for the High-Throughput Transcriptomics (HTTr) Platform, Harrill Lab (AID 2284012);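 note: count of Hoechst-stained nuclei per well by high-content imaging in MCF-7 cells; cells exposed to compound for six hours; intended direction is loss of nuclei count meaning fewer cells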
# Procedure, shortened: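 For this full-screen endpoint, MCF-7 cultures received eight compound dilutions for six hours. Well nuclei counts from Hoechst imaging were analyzed relative to DMSO.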
# [10] = TOX21_p53_BLA_p2_viability: Viability Assessment in the Tox21 HCT-116 p53 Agonism Beta-lactamase Assay, Phase 2 (AID 2283591);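 note: compound exposure lasted 16 h at 37 °C; actives lower the ATP signal meaning cytotoxicity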
# Procedure, shortened: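 Cytotoxicity readout: CellTiter-Glo ATP luminescence, 30 min at room temperature, after the beta-lactamase read. Cells were HCT116 exposed 16 h at 37C to compounds pin-transferred at 217-fold dilution from DMSO stocks.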
# [11] = molecular target: Cellular tumor antigen p53 (Homo sapiens) (UniProt P04637); test: TOX21_p53_BLA_p3_ratio: Tox21 HCT-116 p53 Agonism Beta-lactamase Assay, Ratio, Phase 3 (AID 2283596)
# Procedure, shortened: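 Cells were seeded at 4000/well, rested 5 h at 37C, then dosed with DMSO compound solutions (217-fold dilution) for 16 h. CCF4-AM substrate was loaded for 2 h at room temperature, and the 460/530 nm emission ratio was fitted for gain of signal versus DMSO.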
# [12] = TOX21_p53_BLA_p4_viability: Viability Assessment in the Tox21 HCT-116 p53 Agonism Beta-lactamase Assay, Phase 4 (AID 2283597);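 note: hits lower the luminescence signal meaning cytotoxicity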
# Procedure, shortened: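 Readout: ATP luminescence (CellTiter-Glo), measured 30 min after reagent addition at RT. The reagent followed a 2 h CCF4-AM incubation, and the cells had been exposed to compound for 16 h at 37C.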
# [13] = molecular target: Cellular tumor antigen p53 (Homo sapiens) (UniProt P04637); test: TOX21_p53_BLA_p5_ratio: Tox21 HCT-116 p53 Agonism Beta-lactamase Assay, Ratio, Phase 5 (AID 2283599)
# Procedure, shortened: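 Beta-lactamase reporter ratio (blue 460 nm over green 530 nm, 405 nm excitation) after 2 h CCF4-AM loading, in HCT-116 cells exposed 16 h at 37 C to compounds pinned at 217-fold dilution. Increases relative to DMSO baseline scored.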
# [14] = TOX21_p53_BLA_p5_viability: Viability Assessment in the Tox21 HCT-116 p53 Agonism Beta-lactamase Assay, Phase 5 (AID 2283600)
# Procedure, shortened: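 Workflow: seed 4000 cells per well, wait 5 h, add compounds (DMSO, 217-fold dilution), incubate 16 h, load CCF4-AM 2 h, add CellTiter-Glo, read luminescence after 30 min.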
# [15] = molecular target: Voltage-dependent N-type calcium channel subunit alpha-1B (Rattus norvegicus) (UniProt Q02294); test: NVS_IC_rCaChN: NovaScreen (NVS) Ion Channel Assay for rat Calcium Channel, Type N (CaChN) (AID 2283317)
# [16] = molecular target: rat Gamma-Aminobutyric Acid Type A Receptor BDZ, alpha 6 site (GABARa6), Gabra6 (gene 29708) (UniProt P30191); test: NVS_LGIC_rGABARa6: NovaScreen (NVS) Ligand-Gated Ion Channel Assay for rat Gamma-Aminobutyric Acid Type A Receptor BDZ, alpha 6 site (GABARa6) (AID 2283339)
# Procedure, shortened: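 Actives from a 25 uM duplicate screen were retested in concentration series (max 50 uM). Specific radioligand displacement from rat cerebellar membranes was counted by filter-based scintillation at 1 h; DMSO served as baseline.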
# [17] = molecular target: Norway rat Vesicular Monoamine Transporter (VMAT2), neurotransmitter transporter, Slc18a2 (gene 25549) (UniProt Q01827); test: NVS_TR_rVMAT2: NovaScreen (NVS) Transporter Assay for Norway rat Vesicular Monoamine Transporter (VMAT2), neurotransmitter transporter (AID 2283376);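 note: actives lower the bound radioligand signal below the DMSO level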
# Procedure, shortened: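 Using rat forebrain membranes, specific radioligand binding to VMAT2 was measured by filtration and scintillation counting after 1 hour. Chemicals screened at 25 uM in duplicate, actives retested in concentration series, DMSO baseline.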
# Sequence of Estrogen receptor (Homo sapiens) (P03372 whole entry, looked up): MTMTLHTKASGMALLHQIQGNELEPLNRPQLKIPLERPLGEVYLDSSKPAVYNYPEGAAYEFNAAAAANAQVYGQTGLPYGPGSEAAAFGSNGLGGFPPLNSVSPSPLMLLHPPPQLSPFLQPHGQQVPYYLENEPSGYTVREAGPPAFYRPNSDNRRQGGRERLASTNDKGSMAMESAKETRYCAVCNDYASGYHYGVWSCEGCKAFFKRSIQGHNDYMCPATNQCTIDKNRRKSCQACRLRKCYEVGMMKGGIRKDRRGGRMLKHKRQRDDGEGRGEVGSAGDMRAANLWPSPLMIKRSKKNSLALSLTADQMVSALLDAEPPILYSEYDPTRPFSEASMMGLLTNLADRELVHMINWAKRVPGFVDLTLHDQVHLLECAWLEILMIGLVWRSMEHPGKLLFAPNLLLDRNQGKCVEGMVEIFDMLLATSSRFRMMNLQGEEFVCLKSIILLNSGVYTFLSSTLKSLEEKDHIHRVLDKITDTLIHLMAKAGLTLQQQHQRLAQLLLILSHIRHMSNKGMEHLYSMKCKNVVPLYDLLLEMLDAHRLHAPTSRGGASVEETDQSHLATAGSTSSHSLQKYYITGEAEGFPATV
# Sequence of Norway rat Vesicular Monoamine Transporter (VMAT2), neurotransmitter transporter, Slc18a2 (gene 25549) (Q01827 whole entry, looked up): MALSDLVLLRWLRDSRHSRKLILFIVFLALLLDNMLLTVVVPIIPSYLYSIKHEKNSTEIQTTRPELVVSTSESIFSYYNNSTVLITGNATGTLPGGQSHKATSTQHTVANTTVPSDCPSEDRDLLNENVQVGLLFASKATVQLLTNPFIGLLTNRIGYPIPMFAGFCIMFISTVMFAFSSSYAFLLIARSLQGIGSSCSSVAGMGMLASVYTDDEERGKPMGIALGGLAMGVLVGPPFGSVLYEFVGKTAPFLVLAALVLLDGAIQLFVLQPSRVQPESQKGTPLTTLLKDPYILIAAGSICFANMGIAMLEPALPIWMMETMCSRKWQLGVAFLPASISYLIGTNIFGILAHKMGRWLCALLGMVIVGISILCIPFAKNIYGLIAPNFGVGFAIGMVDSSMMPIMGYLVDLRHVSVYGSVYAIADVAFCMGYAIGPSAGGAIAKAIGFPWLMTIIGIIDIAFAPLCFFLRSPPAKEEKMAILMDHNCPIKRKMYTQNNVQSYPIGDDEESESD
# Sequence of Cellular tumor antigen p53 (Homo sapiens) (P04637 whole entry, looked up): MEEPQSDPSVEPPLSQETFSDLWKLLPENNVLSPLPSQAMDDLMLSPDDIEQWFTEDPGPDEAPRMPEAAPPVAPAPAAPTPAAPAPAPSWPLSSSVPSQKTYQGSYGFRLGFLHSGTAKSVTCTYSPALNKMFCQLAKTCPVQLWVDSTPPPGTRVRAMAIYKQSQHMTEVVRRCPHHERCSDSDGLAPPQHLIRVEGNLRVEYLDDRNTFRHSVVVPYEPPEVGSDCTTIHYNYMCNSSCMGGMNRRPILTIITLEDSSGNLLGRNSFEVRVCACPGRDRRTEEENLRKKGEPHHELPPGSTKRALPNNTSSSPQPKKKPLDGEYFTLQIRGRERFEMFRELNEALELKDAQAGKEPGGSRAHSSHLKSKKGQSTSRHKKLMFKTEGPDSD
# Sequence of bovine Estrogen Receptor (ER), ESR1 (gene 407238) (P49884 whole entry, looked up): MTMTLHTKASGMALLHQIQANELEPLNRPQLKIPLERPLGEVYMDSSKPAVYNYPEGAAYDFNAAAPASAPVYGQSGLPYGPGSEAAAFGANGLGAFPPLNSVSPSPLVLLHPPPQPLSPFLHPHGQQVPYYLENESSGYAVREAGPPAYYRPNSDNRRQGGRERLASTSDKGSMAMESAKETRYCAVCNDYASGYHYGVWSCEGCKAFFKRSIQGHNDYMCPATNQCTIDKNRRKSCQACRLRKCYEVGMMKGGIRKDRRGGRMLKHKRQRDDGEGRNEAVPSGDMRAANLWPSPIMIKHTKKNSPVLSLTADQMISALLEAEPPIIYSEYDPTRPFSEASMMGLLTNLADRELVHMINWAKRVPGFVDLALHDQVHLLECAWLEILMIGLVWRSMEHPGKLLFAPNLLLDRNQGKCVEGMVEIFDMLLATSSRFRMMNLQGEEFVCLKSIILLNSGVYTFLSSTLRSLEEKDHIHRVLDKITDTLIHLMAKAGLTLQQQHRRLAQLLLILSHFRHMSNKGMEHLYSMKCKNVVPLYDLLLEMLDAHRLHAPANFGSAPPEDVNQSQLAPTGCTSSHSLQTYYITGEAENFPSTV
# Sequence of mouse Estrogen Receptor alpha (Era), Esr1 (gene 13982) (P19785 whole entry, looked up): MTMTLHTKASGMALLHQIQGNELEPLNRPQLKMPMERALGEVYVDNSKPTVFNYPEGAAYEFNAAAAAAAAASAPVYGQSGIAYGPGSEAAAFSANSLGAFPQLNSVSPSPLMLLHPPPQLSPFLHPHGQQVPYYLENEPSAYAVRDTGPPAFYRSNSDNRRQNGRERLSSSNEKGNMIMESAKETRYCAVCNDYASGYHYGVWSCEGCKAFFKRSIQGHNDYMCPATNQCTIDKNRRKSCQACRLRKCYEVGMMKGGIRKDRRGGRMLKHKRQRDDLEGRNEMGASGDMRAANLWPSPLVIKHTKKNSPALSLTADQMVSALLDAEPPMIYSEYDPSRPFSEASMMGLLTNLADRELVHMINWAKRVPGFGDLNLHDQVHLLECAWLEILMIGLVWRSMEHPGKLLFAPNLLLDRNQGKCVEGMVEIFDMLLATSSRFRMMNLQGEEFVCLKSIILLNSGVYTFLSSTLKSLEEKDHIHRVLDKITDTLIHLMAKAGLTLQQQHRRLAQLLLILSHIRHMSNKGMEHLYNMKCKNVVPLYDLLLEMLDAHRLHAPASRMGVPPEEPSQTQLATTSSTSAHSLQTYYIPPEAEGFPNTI
# Sequence of rat Gamma-Aminobutyric Acid Type A Receptor BDZ, alpha 6 site (GABARa6), Gabra6 (gene 29708) (P30191 whole entry, looked up): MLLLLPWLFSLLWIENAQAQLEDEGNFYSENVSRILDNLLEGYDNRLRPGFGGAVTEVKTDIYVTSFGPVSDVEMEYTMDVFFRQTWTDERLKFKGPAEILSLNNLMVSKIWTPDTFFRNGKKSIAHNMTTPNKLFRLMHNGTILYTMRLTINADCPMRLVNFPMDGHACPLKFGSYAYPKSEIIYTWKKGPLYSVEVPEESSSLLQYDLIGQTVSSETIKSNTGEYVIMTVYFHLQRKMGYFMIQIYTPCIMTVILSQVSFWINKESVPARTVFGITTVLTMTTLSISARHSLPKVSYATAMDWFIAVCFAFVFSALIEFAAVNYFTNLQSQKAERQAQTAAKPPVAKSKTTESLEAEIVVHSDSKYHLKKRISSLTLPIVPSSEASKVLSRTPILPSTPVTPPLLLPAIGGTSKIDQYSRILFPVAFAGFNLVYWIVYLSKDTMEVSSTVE
smiles,measurement,setting,value
OC(c1ccc(F)cc1)(c1cncnc1)c1ccccc1Cl (stereo unspecified),outcome,[1],inactive
same,AC50,[2],21.2 µM (active)
same,outcome,[3],inactive
same,outcome,[4],inactive
same,outcome,[5],inactive
same,outcome,[6],inactive
same,outcome,[7],inactive
same,outcome,[8],inactive
same,outcome,[9],inactive
CC(=O)[O][Pb]([c]1ccccc1)([c]1ccccc1)[c]1ccccc1,outcome,[1],inactive
same,AC50,[2],8.22 µM (active)
same,AC50,[10],458 nM (active)
same,AC50,[4],23.3 µM (active)
same,AC50,[5],4.03 µM (active)
same,AC50,[11],38.7 µM (active)
same,AC50,[12],655 nM (active)
same,AC50,[13],32.7 µM (active)
same,AC50,[14],1.32 µM (active)
same,AC50,[6],32.5 µM (active)
OCC(CO)(CO)CO,outcome,[15],inactive
COc1ccc(OC)c(N=Nc2c(O)ccc3ccccc23)c1,outcome,[16],inactive
Oc1cc[c]([Hg][Cl])cc1,AC50,[10],20.9 µM (active) and 10.7 µM (active)
same,AC50,[4],13.9 µM (active)
same,outcome,[4],inactive
same,AC50,[5],41.6 µM (active) and 18.9 µM (active)
same,AC50,[11],30.1 µM (active) and 35.2 µM (active)
same,AC50,[12],20.4 µM (active) and 9.85 µM (active)
same,AC50,[13],39.2 µM (active) and 17.4 µM (active)
same,AC50,[6],41 µM (active) and 19.2 µM (active)
CC[N+](CC)(CC(=O)Nc1c(C)cccc1C)Cc1ccccc1,outcome,[17],inactive
CC(C)OC(=O)C(O)(c1ccc(Cl)cc1)c1ccc(Cl)cc1,outcome,[2],inactive
same,outcome,[3],inactive
same,AC50,[10],70600 nM (active)
same,outcome,[4],inactive
same,outcome,[5],inactive
same,outcome,[11],inactive
same,AC50,[12],67400 nM (active)
same,AC50,[13],66.6 µM (active)
same,outcome,[14],inactive
same,AC50,[6],69.8 µM (active)
CCCCCCCCCCCCCCn1cc[n+](C)c1,AC50,[10],82.2 µM (active) and 60.1 µM (active)
same,outcome,[10],inactive
same,AC50,[4],6.74 µM (active) and 2.12 µM (active)
same,outcome,[4],inactive
same,AC50,[5],10.3 µM (active) and 77.3 µM (active)
same,outcome,[5],inactive
same,AC50,[12],598 nM (active) and 40 µM (active)
same,outcome,[12],inactive
same,AC50,[13],49.6 µM (active) and 39.7 µM (active)
same,AC50,[14],86.2 µM (active) and 46.2 µM (active)
same,outcome,[14],inactive
same,AC50,[6],63.9 µM (active) and 63.4 µM (active)
same,outcome,[6],inactive
O=[N+]([O-])c1ccc(Oc2ccc(C(F)(F)F)cc2[N+](=O)[O-])cc1,outcome,[1],inactive
same,outcome,[10],inactive
same,outcome,[5],inactive
same,outcome,[11],inactive
same,outcome,[12],inactive
same,outcome,[13],inactive
same,outcome,[14],inactive
same,outcome,[6],inactive
CCN(CC)c1c([N+](=O)[O-])cc(C(F)(F)F)c(N)c1[N+](=O)[O-],outcome,[2],inactive
same,outcome,[10],inactive
same,outcome,[4],inactive
same,outcome,[11],inactive
same,outcome,[14],inactive
same,outcome,[6],inactive
Cc1cc(CCC(=O)OCCOCCOCCOC(=O)CCc2cc(C)c(O)c(C(C)(C)C)c2)cc(C(C)(C)C)c1O,outcome,[17],inactive
C/C=C\C/C=C/CCCCCCCCOC(C)=O,outcome,[17],inactive
Clc1ccc(Nc2nnc(Cc3ccncc3)c3ccccc23)cc1,AC50,[17],7.04 µM (active)
Cc1ccc(S(=O)(=O)C(I)I)cc1,AC50,[17],1.19 µM (active)
